Assay results reported in the antibiotic and cytotoxicity screens of Wong et al. (2023).
In all, about 39,000 compounds went through this assay and about 3,300 (8.5%) were called active. Only a selection was taken, and actives are over-represented in it overall.

test system: HepG2; assay: cytotoxicity call (relative viability < 0.9); conditions: 10 µM

SMILES	cytotoxicity call
C[C@H]1CN([C@@H](C)CO)C(=O)c2cc(NC(=O)Nc3ccc(C(F)(F)F)cc3)ccc2O[C@@H]1CN(C)Cc1ccc2c(c1)OCO2	active
CC1=C(C)C(=O)C(C(CCCCCC(=O)O)c2ccccc2)=C(C)C1=O (configuration not stated)	inactive
COC(=O)[C@H]1C2C(=O)N(C3CC3)C[C@]23C=C[C@H]1O3 (some centres not stated)	inactive
C[C@H]1CCCCO[C@@H](CN(C)Cc2ccc3c(c2)OCO3)[C@@H](C)CN([C@@H](C)CO)C(=O)c2cc(NC(=O)Nc3ccc(C(F)(F)F)cc3)ccc2O1	active
CC(C)C[C@H](NC(=O)CNC(=O)c1cc(Cl)ccc1Cl)B1OC(=O)C[C@](CC(=O)O)(C(=O)O)O1	active
C[C@H](CO)N1C[C@H](C)[C@H](CN(C)C(=O)C2CCCCC2)OCCCC[C@H](C)Oc2ccc(NC(=O)Nc3ccc(F)cc3)cc2C1=O	inactive
C[C@@H]1CN([C@H](C)CO)C(=O)c2cc(NC(=O)Cc3ccccc3)ccc2O[C@@H](C)CCCCO[C@H]1CN(C)S(=O)(=O)c1ccc(F)cc1	inactive
COc1ccc(S(=O)(=O)Nc2ccc3c(c2)CC(=O)N([C@@H](C)CO)C[C@@H](C)[C@H](CN(C)S(=O)(=O)c2ccccc2)O3)cc1	inactive
C=CC[C@@H](CC(=O)N[C@H](CO)Cc1ccccc1)C(=O)NCCOC(=O)[C@@H](CC=C)CC(=O)OC(C)(C)C	inactive
Oc1c(I)cc(I)c2cccnc12	active
O=C(C[C@H]1C=C[C@@H](NC(=O)Cc2ccccn2)[C@H](CO)O1)NCCCN1CCOCC1	inactive
CO[C@H]1CN(C)C(=O)c2cc(NS(=O)(=O)c3cn(C)cn3)ccc2OC[C@@H](C)N(CC2CC2)C[C@@H]1C	inactive
C[C@H]1CCCCO[C@H](CN(C)S(=O)(=O)c2cn(C)cn2)[C@@H](C)CN([C@@H](C)CO)C(=O)c2cc(NS(=O)(=O)c3cccs3)ccc2O1	inactive
C[C@H](CO)N1C[C@H](C)[C@@H](CN(C)Cc2ccc(-c3ccccc3)cc2)Oc2ccc(NS(=O)(=O)c3ccccc3)cc2C1=O	inactive
COc1ccc(NC(=O)Nc2ccc3c(c2)C(=O)N([C@@H](C)CO)C[C@H](C)[C@H](CN(C)C(=O)CCC(F)(F)F)OCCCC[C@@H](C)O3)cc1	inactive
C[C@@H]1CCCCO[C@H](CN(C)C(=O)C2CCCCC2)[C@@H](C)CN([C@@H](C)CO)C(=O)c2cc(NC(=O)Nc3ccc(F)cc3)ccc2O1	active
O=C(Nc1cccc2cccnc12)[C@@H]1[C@H](c2ccc(-c3ccccc3)cc2)CC(=O)N1C(=O)OCc1ccccc1	inactive
C[C@@H]1CN([C@@H](C)CO)C(=O)c2cc(NC(=O)Nc3ccccc3)ccc2O[C@@H](C)CCCCO[C@H]1CN(C)Cc1ccc(Cl)c(Cl)c1	inactive

SMILES	cytotoxicity call
Cc1ccc(-c2cnc3c(c2)C(=O)N([C@H](C)CO)C[C@H](C)[C@@H](CN(C)C(=O)Cc2cccnc2)O3)cc1	inactive
COc1ccc(cc1)S(=O)(=O)N1CC[C@]2(CC1)CN([C@@H](CO)c1c2c2ccc(cc2n1C)OC)C(=O)CN(C)C	inactive
Cc1ccc(S(=O)(=O)N(C)C[C@H]2OCCCC[C@H](C)Oc3ccc(NC(=O)Cc4ccccc4)cc3C(=O)N([C@@H](C)CO)C[C@H]2C)cc1	inactive
CCC(=O)N1C[C@]2(CN(C2)C(=O)CN2CCOCC2)c2c([nH]c3cc(ccc23)OC)[C@H]1CO	inactive
Cn1cnc(S(=O)(=O)N2CC[C@@H](O)[C@@H]2Cc2cnn(C)c2)c1	inactive
CN(C)CC(=O)N[C@@H]1C=C[C@H](CC(=O)NCCN2CCCCC2)O[C@H]1CO	inactive
C[C@H]1CCCCO[C@@H](CN(C)C(=O)Nc2ccc(C(F)(F)F)cc2)[C@@H](C)CN([C@@H](C)CO)C(=O)c2cc(NS(=O)(=O)c3cccs3)ccc2O1	inactive
C[C@H]1CN([C@@H](C)CO)C(=O)Cc2cc(NC(=O)CCCCCC(=O)Nc3ccccc3N)ccc2O[C@H]1CN(C)Cc1ccccc1	inactive
COC(=O)c1[nH]c(C(=O)OC)c(O)c1O	inactive
Cc1ccc(S(=O)(=O)Nc2ccc3c(c2)C(=O)N([C@@H](C)CO)C[C@@H](C)[C@H](CN(C)C(=O)Nc2cccc4ccccc24)OCCCC[C@H](C)O3)cc1	inactive
C[C@H]1CN([C@@H](C)CO)C(=O)c2cc(NC(=O)Nc3ccc4c(c3)OCO4)ccc2O[C@@H]1CN(C)Cc1ccc(C(F)(F)F)cc1	inactive
C[C@@H]1CN([C@H](C)CO)C(=O)c2cc(C#Cc3ccccc3)cnc2O[C@@H]1CN(C)C(=O)CCN1CCCCC1	inactive
CCOC(=O)c1cc2c(c(-c3cccc(C#CCN(C)C)c3)n1)[C@@H](CCO[Si](C)(C)C(C)(C)C)N([S@](=O)C(C)(C)C)C2	active
C[C@@H]1CCCCO[C@@H](CN(C)Cc2ccc(C(F)(F)F)cc2)[C@H](C)CN([C@H](C)CO)C(=O)c2cc(NS(=O)(=O)c3cn(C)cn3)ccc2O1	inactive
C[C@H](CO)N1C[C@H](C)[C@@H](CN(C)C(=O)c2cnccn2)Oc2ncc(-c3cccc(C#N)c3)cc2C1=O	inactive
C[C@H]1CN([C@@H](C)CO)C(=O)Cc2cc(NC(=O)c3ccncc3)ccc2O[C@@H]1CN(C)Cc1ccncc1	inactive
C[C@@H]1CCCCO[C@@H](CN(C)C(=O)Cc2ccccc2)[C@H](C)CN([C@@H](C)CO)C(=O)c2cc(NS(=O)(=O)c3ccc(F)cc3)ccc2O1	inactive
